# Rows were chosen to be rich in hits. Some 11% of all compounds tested hit in one or more screens of this group.
# FLuc inh-1 – Firefly luciferase inhibition profiling of diverse chemical library using quantitative high-throughput screening. Potency, µM (titrated, usually from 115 µM), most hits filed as inhibitors. purified P. pyralis luciferase, luminescence, biochemical. actives 2.5% (n = 76,000). Luciferin 4-monooxygenase (Photinus pyralis), P08659; further: on the % scale 0 is the no-effect control and ±100 the full control effect; nearly all actives have a fitted effect of over 65% in size
# Target sequence (P08659 whole entry, looked up): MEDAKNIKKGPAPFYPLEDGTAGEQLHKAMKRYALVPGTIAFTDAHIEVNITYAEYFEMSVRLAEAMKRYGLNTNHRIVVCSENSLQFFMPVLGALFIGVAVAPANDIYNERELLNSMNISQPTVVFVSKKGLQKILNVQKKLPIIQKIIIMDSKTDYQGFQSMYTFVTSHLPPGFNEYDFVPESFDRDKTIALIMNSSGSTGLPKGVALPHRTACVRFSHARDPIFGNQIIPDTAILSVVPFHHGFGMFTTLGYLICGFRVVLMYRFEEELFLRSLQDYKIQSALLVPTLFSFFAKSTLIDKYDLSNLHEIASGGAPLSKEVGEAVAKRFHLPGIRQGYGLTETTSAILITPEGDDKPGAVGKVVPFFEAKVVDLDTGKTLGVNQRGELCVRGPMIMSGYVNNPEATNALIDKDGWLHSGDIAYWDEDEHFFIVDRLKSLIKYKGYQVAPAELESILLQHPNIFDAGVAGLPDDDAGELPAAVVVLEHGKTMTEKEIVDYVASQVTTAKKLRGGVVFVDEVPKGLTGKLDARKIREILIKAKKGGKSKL
#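 Cell-free enzyme assay, 10nM P. pyralis luciferase, luciferin and ATP each at 10uM. Inhibition profiled over a 6-point titration, read as luminescence.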
# HEK cytotox – Cytotoxic Profiling in HEK 293 Cell Line of Diverse Libraries Using Quantitative High-Throughput Screening. HEK 293 viability, ATP luminescence (CellTiter-Glo), 48-72 h. actives 6.6% (n = 94,000). Potency, µM (highest dose often 115 µM), for the others: at the highest dose activity change, negative = cytotoxicity, hits mostly inhibitors; further: on the % scale 0 is the no-effect control and ±100 the full control effect; nearly all actives have a fitted effect of over 60% in size
#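 Pintool-delivered compounds were incubated with HEK 293 cells (250 cells/well) at 37 degree Celsius for 48 or 72 hr. ATP-dependent luminescence (CellTiter-Glo) then reported remaining viable cells.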
# hNpr1 antagonist – Natriuretic polypeptide receptor (hNpr1) antagonism - Primary qHTS | Atrial natriuretic peptide receptor 1 (Homo sapiens), P16066 | AID 1347048, 2019 | Potency, µM (doses to about 46.3 µM), for inactives: top-dose activity change, negative = inhibition, usual class: inhibitors | actives 1.6% (n = 76,000) | HEK293 hNpr1 GloSensor cGMP, ANP-stimulated luminescence; calls by dose curve; further: on the % scale 0 is the no-effect control and ±100 the full control effect; nearly all actives have a fitted effect of over 60% in size
#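 HEK293 cells stably expressing human Npr1 and cGMP GloSensor pGS-40F, loaded 2 h with 2% GloSensor reagent, given compound 30 min at room temperature. Luminescence read before and 20 min after 0.1 nM hNppA.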
# NIH3T3 tox – Cytotoxic Profiling in NIH 3T3 Cell Line of Diverse Libraries Using Quantitative High-Throughput Screening; Potency, µM (doses to about 96.7 µM), without a hit: top-dose activity change, negative = cytotoxicity, most hits filed as inhibitors; NIH 3T3 viability, CellTiter-Glo ATP luminescence, 48-72 h; AID 1345082, 2018; actives 4.3% (n = 94,000); further: on the % scale 0 is the no-effect control and ±100 the full control effect; nearly all actives have a fitted effect of over 55% in size
#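 Cytotoxicity is measured as loss of cellular ATP: NIH 3T3 cells (400/well) are exposed to compound for 48 or 72 hr at 37 °C, then CellTiter-Glo luminescence is imaged after 10 min at room temperature.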
# FLuc SDR no ATP – Firefly luciferase (FLuc-C-HiBiT) SDR gain of signal screen - without ATP; shares compounds with FLuc inh-1; actives 7.8% (n = 1,300); Purified FLuc-C-HiBiT, Nano-Glo HiBiT luminescence, no ATP; AID 1963318, 2024; Potency, µM (series often up to 32.7 µM), for the others: at the top dose activation (signal gain), usual class: activators; further: nearly all actives have a fitted effect of over 55% in size
# FLuc SDR ATP – Firefly luciferase (FLuc-C-HiBiT) SDR gain of signal screen - plus ATP; actives 8.7% (n = 1,300); Potency, µM (titrated, usually from 32.7 µM), for the others: top-dose activation (gain of signal), usual class: activators; purified FLuc-C-HiBiT + ATP, HiBiT complementation luminescence; shares compounds with FLuc inh-1;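 further: signal reports ligand binding via conformational change of the enzyme rather than luciferase catalysis; % of control where 0% means no effect; nearly all actives have a fitted effect of over 55% in size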
# FLuc inh-2 – Firefly luciferase (FLuc-C-HiBiT) enzymatic inhibition screen - Functional assay; actives 42% (n = 1,300); purified FLuc-C-HiBiT enzyme, luciferin luminescence; shares compounds with FLuc inh-1; AID 1963320, 2024; Potency, µM (titrated, usually from 32.7 µM), for the others: at the top dose activity change, negative = inhibition, usual class: inhibitors; further: on the % scale 0 is the no-effect control and ±100 the full control effect; nearly all actives have a fitted effect of over 70% in size
# Active calls of the source: *; i = inactive; ? = inconclusive; · = no result given; [ ] = remark or other dose. Unless noted, the call rests on the fitted dose curve; in most records, active means well fitted curve in the direction sought with a large enough effect; inconclusive means small, poorly fitted or top-dose-only effect, or another doubt; inactive means no such curve, though single readings can be large; an effect the other way counts as inactive or inconclusive. Potency means the concentration at half of the fitted maximal effect.
SMILES,FLuc inh-1,HEK cytotox,hNpr1 antagonist,NIH3T3 tox,FLuc SDR no ATP,FLuc SDR ATP,FLuc inh-2
CC(C)CNC(=O)C1CCN(C(=O)c2ncn3c2COC(c2ccc(F)cc2)C3)CC1 (stereo unspecified),?,7%,-1%,i,·,·,·
CCOC(=O)c1ccc(NC(=O)c2nsc3ccccc23)cc1,·,·,·,·,26%,20%,3.5µM*
O=C(Nc1ccc2c(c1)OCCO2)C1CN(S(=O)(=O)C2CC2)CC12CCCCC2 (stereo unspecified),1.1µM*,?,?,-22%,?,?,4.4µM*
CC(=O)Nc1ccc(C2(C(=O)NCc3ccc(N(C)C)cc3)CCCCC2)cc1,i,-11%,7%,-9%,·,·,·
COc1ccc(-c2ccc(C(=O)Nc3ccc(Cl)cc3)cc2)nn1,·,-27%[172 µM],·,-30%[138 µM],·,·,·
COc1ccc(C(=O)N2CCC3(CC2)COc2ccccc2CN3)cc1,i,?,13%,-13%,·,·,·
c1ccc(CNc2cc(-c3cc(N4CCCCC4)ncn3)c3cc[nH]c3n2)nc1,7.9µM*,?,-2%,?,24%,12%,9.9µM*
COCCOCC(=O)N1CCOc2ccc(CN3CCc4ccccc4C3)cc2C1,i,4%,3%,-19%,·,·,·
CC(C)(C)C1CCC2(CC1)NC(=O)N(CC(=O)Nc1ccc(F)cc1F)C2=O (stereo unspecified),i,?,-7%,-42%,·,·,·
COC(=O)CNC(=O)C1CCN(Cc2ccccc2-c2ccc(C)c(Cl)c2)CC1,·,-22%,·,?,·,·,·
COc1ccc(-c2noc([C@@H]3C[C@H](NCc4ccccn4)CN3C)n2)cc1,13µM*,100µM*,?,?,18%[49.3 µM],15%[49.3 µM],?
COCCN1CCNc2cc(-c3cccc(OC)c3)ncc2C1,·,·,·,·,?,14%[49.3 µM],20µM*
CC1=C[C@@H](CNC(=O)C2CCCCC2)[C@H](C(C)C)C[C@H]1Cc1nc2ccc(C)cc2[nH]1,i,?,-20%[70.6 µM],?,·,·,·
COC(=O)c1ccc(CN2C(=O)[C@@H]3C[C@@H](O)CN3C3(CN(Cc4ccc(F)cc4)C3)C2=O)cc1,i,-1%,0%,-18%,·,·,·
COc1ccccc1-c1cc(C(=O)Nc2ccc(F)cc2)nn2cnnc12,·,?,·,-30%,·,·,·
CC(=O)N1CCN(c2nc3c(s2)CC(C(=O)NCc2cccc(Cl)c2)CC3)CC1 (stereo unspecified),i,?,-10%,-31%,·,·,·
CCOCCNc1ncnc2c1CN(C1CCNC1)C(=O)CN2C (stereo unspecified),·,i,·,3%,·,·,·
CC1CCN(C(=O)c2cc3c(s2)CCC(C(=O)O)C3)CC1 (stereo unspecified),13µM*,-9%,0%,-30%,10%,19%,?
COc1ccc(-c2noc(Nc3ccc(OC)c(OC)c3)n2)cc1,7.9µM*,28µM*,-14%,?,19%,12%,?
Cc1cc2nc3n(c(=O)c2n1CC(=O)Nc1cccc(Cl)c1)CCCCC3,i,?,-16%,?,·,·,·
